The full data set covers some 21,000 targets. This sample favours those with the largest changes.
Compound: CC1Cc2ccccc2N1C(=O)C1CCCN(C1)C(=O)CCl (mixture of isomers) [TRIM25 ligand 11 (diastereomer mixture)]
Experiment: probe-labelled cysteine peptide fold change vs DMSO (competition) (log2 fold change); higher = less target engagement (more negative = stronger competition)
Settings: 10 µM; THP-1; incubation time: 4 h
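Note: competitive chemoproteomic profiling in live THP-1 cells with an iodoacetamide desthiobiotin (IA-DTB) probe, comparing probe-labelled peptide intensities in compound-treated cells against DMSO-treated controls.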

Sequence of UniProt Q53HC5 (Q53HC5 whole entry, looked up): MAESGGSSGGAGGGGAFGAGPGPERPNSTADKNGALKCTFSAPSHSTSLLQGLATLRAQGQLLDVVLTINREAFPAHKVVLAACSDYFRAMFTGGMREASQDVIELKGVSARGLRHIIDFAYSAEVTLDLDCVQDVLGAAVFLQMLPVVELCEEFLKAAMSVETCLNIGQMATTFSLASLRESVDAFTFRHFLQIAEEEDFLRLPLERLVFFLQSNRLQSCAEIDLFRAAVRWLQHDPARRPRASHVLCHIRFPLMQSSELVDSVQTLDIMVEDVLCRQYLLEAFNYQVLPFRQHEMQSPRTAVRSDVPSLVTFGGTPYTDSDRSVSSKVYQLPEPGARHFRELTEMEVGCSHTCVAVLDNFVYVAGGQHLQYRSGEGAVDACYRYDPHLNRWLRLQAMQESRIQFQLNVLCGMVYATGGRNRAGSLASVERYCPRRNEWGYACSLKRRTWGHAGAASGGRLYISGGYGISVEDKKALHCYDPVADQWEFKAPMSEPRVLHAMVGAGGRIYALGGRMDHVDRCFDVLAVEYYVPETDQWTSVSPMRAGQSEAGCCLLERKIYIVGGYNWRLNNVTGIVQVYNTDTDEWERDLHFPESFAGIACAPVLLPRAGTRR
Sequence of UniProt Q14807 (Q14807 whole entry, looked up): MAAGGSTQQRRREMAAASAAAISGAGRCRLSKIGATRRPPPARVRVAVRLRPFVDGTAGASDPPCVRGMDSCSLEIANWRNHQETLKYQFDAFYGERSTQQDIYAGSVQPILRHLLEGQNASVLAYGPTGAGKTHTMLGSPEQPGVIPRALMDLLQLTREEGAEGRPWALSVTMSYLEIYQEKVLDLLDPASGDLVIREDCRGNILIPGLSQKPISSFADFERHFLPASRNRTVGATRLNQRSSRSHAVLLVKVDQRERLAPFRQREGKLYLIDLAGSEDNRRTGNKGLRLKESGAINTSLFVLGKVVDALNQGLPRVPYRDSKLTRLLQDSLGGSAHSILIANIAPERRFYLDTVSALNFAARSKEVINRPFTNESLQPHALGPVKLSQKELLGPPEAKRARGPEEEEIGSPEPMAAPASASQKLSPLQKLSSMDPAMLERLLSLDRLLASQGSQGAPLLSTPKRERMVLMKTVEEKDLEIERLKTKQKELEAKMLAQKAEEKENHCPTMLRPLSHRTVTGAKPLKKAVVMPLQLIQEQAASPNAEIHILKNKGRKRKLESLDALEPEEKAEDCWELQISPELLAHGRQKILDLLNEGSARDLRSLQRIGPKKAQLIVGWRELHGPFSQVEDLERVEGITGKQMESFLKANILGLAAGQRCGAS
Sequence of UniProt Q8TDW0 (Q8TDW0 whole entry, looked up): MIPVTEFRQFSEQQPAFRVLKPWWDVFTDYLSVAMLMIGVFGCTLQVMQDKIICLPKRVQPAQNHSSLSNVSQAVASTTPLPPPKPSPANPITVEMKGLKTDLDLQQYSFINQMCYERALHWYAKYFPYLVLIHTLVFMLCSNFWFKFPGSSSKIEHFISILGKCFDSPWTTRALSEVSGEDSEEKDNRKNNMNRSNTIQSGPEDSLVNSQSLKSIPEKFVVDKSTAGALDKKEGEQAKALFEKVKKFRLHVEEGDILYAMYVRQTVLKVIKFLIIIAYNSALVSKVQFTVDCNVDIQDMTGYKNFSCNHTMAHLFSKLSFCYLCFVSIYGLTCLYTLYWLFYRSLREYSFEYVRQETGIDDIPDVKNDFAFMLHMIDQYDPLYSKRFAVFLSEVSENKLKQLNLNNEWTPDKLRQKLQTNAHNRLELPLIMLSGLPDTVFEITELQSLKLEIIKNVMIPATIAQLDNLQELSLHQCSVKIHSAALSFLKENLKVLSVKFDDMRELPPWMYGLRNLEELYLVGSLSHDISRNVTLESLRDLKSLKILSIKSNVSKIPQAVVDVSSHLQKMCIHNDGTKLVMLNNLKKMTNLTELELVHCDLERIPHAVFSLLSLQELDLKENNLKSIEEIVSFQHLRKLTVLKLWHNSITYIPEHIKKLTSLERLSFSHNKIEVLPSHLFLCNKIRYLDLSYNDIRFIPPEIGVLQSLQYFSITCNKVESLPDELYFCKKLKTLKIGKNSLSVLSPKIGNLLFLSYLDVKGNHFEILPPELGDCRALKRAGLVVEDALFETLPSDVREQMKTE
Sequence of UniProt Q9Y2H2 (Q9Y2H2 whole entry, looked up): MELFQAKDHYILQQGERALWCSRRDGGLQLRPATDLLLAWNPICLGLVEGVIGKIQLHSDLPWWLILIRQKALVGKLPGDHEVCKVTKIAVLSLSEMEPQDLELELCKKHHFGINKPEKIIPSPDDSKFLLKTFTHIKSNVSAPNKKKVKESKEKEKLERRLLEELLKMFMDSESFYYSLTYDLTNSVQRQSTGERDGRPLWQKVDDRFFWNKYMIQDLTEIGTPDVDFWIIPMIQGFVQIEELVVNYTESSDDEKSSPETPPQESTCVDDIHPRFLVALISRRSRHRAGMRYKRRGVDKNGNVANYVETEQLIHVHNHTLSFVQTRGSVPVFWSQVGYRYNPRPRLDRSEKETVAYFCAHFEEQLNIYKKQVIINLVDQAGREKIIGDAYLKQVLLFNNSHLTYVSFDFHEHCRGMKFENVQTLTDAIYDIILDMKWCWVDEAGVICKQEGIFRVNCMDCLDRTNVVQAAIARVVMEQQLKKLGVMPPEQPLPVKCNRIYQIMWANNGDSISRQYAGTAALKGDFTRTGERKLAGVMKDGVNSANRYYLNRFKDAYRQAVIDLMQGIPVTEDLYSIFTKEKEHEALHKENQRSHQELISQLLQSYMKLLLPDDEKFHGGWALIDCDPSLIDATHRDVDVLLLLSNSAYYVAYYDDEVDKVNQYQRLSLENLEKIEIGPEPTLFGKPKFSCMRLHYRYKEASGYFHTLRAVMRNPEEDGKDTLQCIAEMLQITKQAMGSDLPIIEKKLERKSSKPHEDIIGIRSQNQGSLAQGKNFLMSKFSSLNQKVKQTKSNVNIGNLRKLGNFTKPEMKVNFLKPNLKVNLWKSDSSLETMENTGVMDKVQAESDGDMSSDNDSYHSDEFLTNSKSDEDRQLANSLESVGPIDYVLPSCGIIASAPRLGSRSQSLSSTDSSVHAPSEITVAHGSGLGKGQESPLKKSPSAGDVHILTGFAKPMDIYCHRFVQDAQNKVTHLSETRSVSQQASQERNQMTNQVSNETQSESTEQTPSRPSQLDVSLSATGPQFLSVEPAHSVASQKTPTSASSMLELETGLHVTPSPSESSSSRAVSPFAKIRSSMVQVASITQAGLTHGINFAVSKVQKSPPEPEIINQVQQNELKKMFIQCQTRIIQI
Sequence of UniProt O60711 (O60711 whole entry, looked up): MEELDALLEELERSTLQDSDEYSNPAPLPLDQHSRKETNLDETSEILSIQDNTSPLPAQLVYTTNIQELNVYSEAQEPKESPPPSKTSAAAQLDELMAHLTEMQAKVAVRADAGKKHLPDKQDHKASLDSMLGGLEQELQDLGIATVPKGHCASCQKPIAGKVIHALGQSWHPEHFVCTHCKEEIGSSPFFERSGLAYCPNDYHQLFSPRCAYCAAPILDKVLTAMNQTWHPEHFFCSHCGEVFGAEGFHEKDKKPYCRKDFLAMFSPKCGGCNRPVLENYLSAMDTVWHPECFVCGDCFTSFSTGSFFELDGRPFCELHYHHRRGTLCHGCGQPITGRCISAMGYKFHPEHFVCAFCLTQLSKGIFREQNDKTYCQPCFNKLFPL
Sequence of UniProt Q9Y496 (Q9Y496 whole entry): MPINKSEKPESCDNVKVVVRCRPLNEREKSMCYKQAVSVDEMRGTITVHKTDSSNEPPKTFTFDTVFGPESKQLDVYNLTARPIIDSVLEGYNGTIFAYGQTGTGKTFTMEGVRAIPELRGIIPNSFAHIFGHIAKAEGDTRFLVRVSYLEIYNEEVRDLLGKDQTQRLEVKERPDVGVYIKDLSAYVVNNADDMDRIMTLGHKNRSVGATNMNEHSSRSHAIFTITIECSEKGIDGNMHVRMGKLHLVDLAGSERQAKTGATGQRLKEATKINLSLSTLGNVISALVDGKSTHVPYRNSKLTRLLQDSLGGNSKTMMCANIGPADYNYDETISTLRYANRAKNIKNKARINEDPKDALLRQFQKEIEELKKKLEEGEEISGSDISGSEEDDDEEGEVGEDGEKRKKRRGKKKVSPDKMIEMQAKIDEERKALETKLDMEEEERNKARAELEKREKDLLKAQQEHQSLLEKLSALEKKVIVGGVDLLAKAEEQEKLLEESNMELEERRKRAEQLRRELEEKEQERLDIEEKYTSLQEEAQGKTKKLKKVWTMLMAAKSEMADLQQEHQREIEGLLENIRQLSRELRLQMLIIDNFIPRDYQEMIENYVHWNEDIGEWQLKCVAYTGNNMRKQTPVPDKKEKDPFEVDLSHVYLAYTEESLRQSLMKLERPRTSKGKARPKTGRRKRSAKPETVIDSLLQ
Sequence of UniProt O14920 (O14920 whole entry, looked up): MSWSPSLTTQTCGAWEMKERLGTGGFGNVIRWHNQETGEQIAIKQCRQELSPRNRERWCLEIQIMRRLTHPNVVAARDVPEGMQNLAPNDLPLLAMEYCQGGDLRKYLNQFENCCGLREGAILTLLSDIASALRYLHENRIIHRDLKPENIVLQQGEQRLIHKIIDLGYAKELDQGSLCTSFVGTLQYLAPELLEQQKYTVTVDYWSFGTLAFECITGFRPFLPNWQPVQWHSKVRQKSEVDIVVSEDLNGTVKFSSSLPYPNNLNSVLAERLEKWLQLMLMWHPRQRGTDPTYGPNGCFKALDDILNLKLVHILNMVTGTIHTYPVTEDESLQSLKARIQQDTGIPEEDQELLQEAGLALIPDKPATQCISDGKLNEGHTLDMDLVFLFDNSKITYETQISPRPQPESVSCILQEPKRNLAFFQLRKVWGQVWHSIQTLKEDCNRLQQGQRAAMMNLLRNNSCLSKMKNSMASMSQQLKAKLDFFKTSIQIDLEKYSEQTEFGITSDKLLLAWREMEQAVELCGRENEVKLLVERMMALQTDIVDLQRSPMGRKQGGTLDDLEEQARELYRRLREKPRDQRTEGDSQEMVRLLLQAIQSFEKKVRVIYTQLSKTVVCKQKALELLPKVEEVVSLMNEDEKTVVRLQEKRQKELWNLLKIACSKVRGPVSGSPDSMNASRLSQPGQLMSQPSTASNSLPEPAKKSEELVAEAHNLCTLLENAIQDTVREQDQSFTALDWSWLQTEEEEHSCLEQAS

Target	probe-labelled cysteine peptide fold change
LRRC8C_Q8TDW0_599_MTNLTELELVHCDLER (UniProt Q8TDW0)	0.076
INPP5F_Q9Y2H2_725_DTLQCIAEMLQITK (UniProt Q9Y2H2)	0.173
ITSN2_Q9NZM3_1429_ENSDRLEWIQAHVQCEGLAEQLIFNSLTNCLGPR (UniProt Q9NZM3)	-0.507
LGALS1_P09382_3_ACGLVASNLNLKPGECLR (UniProt P09382)	-0.0986
LGALS1_P09382_17_ACGLVASNLNLKPGECLR (UniProt P09382)	-0.0469
IKBKB_O14920_524_EMEQAVELCGR (UniProt O14920)	0.182
ITGB2_P05107_386_VTYDSFCSNGVTHR (UniProt P05107)	0.0533
IVD_P26440_136_ASGAVGLSYGAHSNLCINQLVR (UniProt P26440)	0.0597
KNTC1_P50748_911_IIDLIDREQGEDCLLLLK (UniProt P50748)	0.282
KLHL26_Q53HC5_383_SGEGAVDACYR (UniProt Q53HC5)	0.33
LIMS1_P48059_193+196_MGVPICGACR (UniProt P48059)	-0.089
IGF2R_P11717_149_TLGTPEFVTATECVHYFEWR (UniProt P11717)	-0.0703
IARS2_Q9NSE4_819_SCQTALVEILDVIVR (UniProt Q9NSE4)	0.153
KIF22_Q14807_201_VLDLLDPASGDLVIREDCR (UniProt Q14807)	-0.154
KDM3A_Q9Y4C1_814_PACPASTSPLNWLADLTSGNVNK (UniProt Q9Y4C1)	0.0136
LPXN_O60711_155_GHCASCQK (UniProt O60711)	0.00581
LIMS3_P0CW19-2_121+132_KYCEHDFQMLFAPCCHQCGEFIIGR<|>LIMS1_P48059_59+70_KYCEHDFQMLFAPCCHQCGEFIIGR (UniProt P48059+P0CW19)	-0.18
INTS6L_Q5JSJ4_745_NCSLSVDDQK (UniProt Q5JSJ4)	0.156
KIAA1958_Q8N8K9_246_PKPQTHAGPSCVGSAK (UniProt Q8N8K9)	-0.0886
ITGB2_P05107_481_NCECQTQGR (UniProt P05107)	-0.17
IRF3_Q14653_267_HVLSCLGGGLALWR (UniProt Q14653)	-0.17
LANCL2_Q9NS86_367_GYGICHGTAGNGYSFLSLYR (UniProt Q9NS86)	0.0845
KPNA1_P52294_424_YLVELGCIK (UniProt P52294)	0.213
LIG3_P49916_499_KCPNGMFSEIKYDGER (UniProt P49916)	0.24
IGF2R_P11717_1783_TSECDFVFEWETPVVCPDEVR (UniProt P11717)	-0.144
KIF3A_Q9Y496_230_SHAIFTITIECSEK (UniProt Q9Y496)	0.112

Same assay, conditions: 50 µM; THP-1; incubation time: 4 h

Target	probe-labelled cysteine peptide fold change
LRRC8C_Q8TDW0_599_MTNLTELELVHCDLER (UniProt Q8TDW0)	0.0824
INPP5F_Q9Y2H2_725_DTLQCIAEMLQITK (UniProt Q9Y2H2)	0.242
ITSN2_Q9NZM3_1429_ENSDRLEWIQAHVQCEGLAEQLIFNSLTNCLGPR (UniProt Q9NZM3)	-0.633
LGALS1_P09382_3_ACGLVASNLNLKPGECLR (UniProt P09382)	-0.246
LGALS1_P09382_17_ACGLVASNLNLKPGECLR (UniProt P09382)	-0.0291
IKBKB_O14920_524_EMEQAVELCGR (UniProt O14920)	0.0969
ITGB2_P05107_386_VTYDSFCSNGVTHR (UniProt P05107)	-0.0395
IVD_P26440_136_ASGAVGLSYGAHSNLCINQLVR (UniProt P26440)	-0.151
KNTC1_P50748_911_IIDLIDREQGEDCLLLLK (UniProt P50748)	0.137
KLHL26_Q53HC5_383_SGEGAVDACYR (UniProt Q53HC5)	0.211
LIMS1_P48059_193+196_MGVPICGACR (UniProt P48059)	-0.114
IGF2R_P11717_149_TLGTPEFVTATECVHYFEWR (UniProt P11717)	-0.305
IARS2_Q9NSE4_819_SCQTALVEILDVIVR (UniProt Q9NSE4)	-0.107
KIF22_Q14807_201_VLDLLDPASGDLVIREDCR (UniProt Q14807)	-0.158
KDM3A_Q9Y4C1_814_PACPASTSPLNWLADLTSGNVNK (UniProt Q9Y4C1)	-0.377
LPXN_O60711_155_GHCASCQK (UniProt O60711)	0.145
LIMS3_P0CW19-2_121+132_KYCEHDFQMLFAPCCHQCGEFIIGR<|>LIMS1_P48059_59+70_KYCEHDFQMLFAPCCHQCGEFIIGR (UniProt P48059+P0CW19)	-0.291
INTS6L_Q5JSJ4_745_NCSLSVDDQK (UniProt Q5JSJ4)	-0.0158
KIAA1958_Q8N8K9_246_PKPQTHAGPSCVGSAK (UniProt Q8N8K9)	-0.293
ITGB2_P05107_481_NCECQTQGR (UniProt P05107)	-0.216
IRF3_Q14653_267_HVLSCLGGGLALWR (UniProt Q14653)	0.346
LANCL2_Q9NS86_367_GYGICHGTAGNGYSFLSLYR (UniProt Q9NS86)	-0.0445
KPNA1_P52294_424_YLVELGCIK (UniProt P52294)	0.184
LIG3_P49916_499_KCPNGMFSEIKYDGER (UniProt P49916)	0.59
IGF2R_P11717_1783_TSECDFVFEWETPVVCPDEVR (UniProt P11717)	-0.672
KIF3A_Q9Y496_230_SHAIFTITIECSEK (UniProt Q9Y496)	-0.0259
